In the library only some 2.9% were active in any assay of this set; here they are far more common.
Vif imaging – HIV Vif inhibition; HEK293T cells, Vif self-association by quenched fluorescence, imaging, 24 h; inhibition, % at 7.49 µM; 340,000 tested, 0.35% active; in the data active = inhibition above about 50%, passing the limit was not always enough; inconclusive = no clear call, values can overlap the other calls; inactive = below about 31%
MITF act – increases MITF-driven TRPM1 promoter luciferase signal; SK-MEL-5 TRPM1-promoter luciferase, 24 h; % of positive control, neutral wells = 0; activation, % at 12.5 µM; 300,000 tested, 0.75% active; AID 588334;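 active = mean activation of at least 80% with every replicate also reaching 80%; inconclusive = mean reaches 80% but some replicate falls short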;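 note: 0% = neutral control wells and 100% = parthenolide positive control wells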
esBAF inh – SWI/SNF esBAF complex inhibition; mouse ES cells, Bmi1-luciferase knock-in reporter, 24 h; 100% = twice the neutral-well signal; reporter increase, % at 12.5 µM; 350,000 tested, 2% active; in the data active = activation above about 40%; inconclusive = no clear call, values can overlap the other calls;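 note: 0% = median of the plate's neutral control wells and 100% = double that signal; a rise in the Bmi1 reporter signal indicates esBAF inhibition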
PvdQ acylase – P. aeruginosa PvdQ acylase inhibition; purified PvdQ acylase, fluorescence plate reader; inhibition, % at 10 µM; 340,000 tested, 0.063% active; in the data active = inhibition above about 30%, passing the limit was not always enough; inconclusive = no clear call, values can overlap the other calls;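 note: 0% = vehicle neutral wells and 100% = reference inhibitor wells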
Wnt bcat act – activators of Wnt/beta-catenin signaling | AID 743398 | Wnt/beta-catenin reporter cell assay, activator, plate reader | activation, % at 9.35 µM | 300,000 tested, 1.2% active; in the data active = activation above about 30%, passing the limit was not always enough; inconclusive = no clear call, values can overlap the other calls;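 note: 0% = neutral control wells and 100% = positive control wells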
N-glyco inh – N-linked glycosylation inhibition. reporter increase, % at 12.5 µM. D54 ERlucT glycosylation luciferase reporter, 24 h; percent of 100 nM tunicamycin response. 360,000 tested, 0.23% active;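 active = mean luciferase reporter signal, scaled so untreated is 0 and the glycosylation-blocking control 100, at or above a set limit in every replicate; inconclusive = mean reaches the limit but not every replicate does; inactive = mean below the limit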;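 note: luciferase carries N-glycosylation sites so blocking glycosylation raises the light; 0% = median of neutral control wells and 100% = median of 100 nM tunicamycin wells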
An asterisk follows results filed as active; ? = inconclusive; . = not tested or not shown.

SMILES	Vif imaging	MITF act	esBAF inh	PvdQ acylase	Wnt bcat act	N-glyco inh
CN(C)S(=O)(=O)c1ccc(N2CCCC2)c(C(=O)Nc2ccc(C(N)=O)cc2)c1	.	-9.7	2.6	-10.5	-1.3	0.5
O=C(C[C@@H]1CC[C@@H]2[C@H](COC[C@H](O)CN2C(=O)Cc2ccccc2)O1)NC1CCCC1	.	.	3.0	.	.	.
O=C(/C=C/c1ccccc1Cl)NCc1ccccc1	-3.5	39.1	52.8*	-14.5	-4.6	1.1
O=C(CNC1CCCCC1)Nc1cccc([N+](=O)[O-])c1	18.9	.	6.2	9.3	0.8	-0.2
CCCNC(=O)C[C@@H]1CC[C@@H]2[C@@H](COc3ccc(NC(=O)c4cccc(C(F)(F)F)c4)cc3C(=O)N2C)O1	.	.	1.3	.	.	.
CC(C)C(c1nnnn1CC1CCCO1)N1CCN(C2CCCC2)CC1 (stereo unspecified)	57.1*	4.8	-6.6	12.5	0.3	-3.6
CCN(CC)CCC(=O)Nc1cccc2c1C(=O)c1ccccc1C2=O	.	.	-3.2	2.1	2.6	109.8*
COC(=O)c1ccc2c(=O)n(CC3CCCO3)c(SCC(=O)Nc3ccccc3Cl)nc2c1 (stereo unspecified)	0.4	.	50.1*	-10.7	.	-1.4
Cc1nc(C#N)c(N/N=C/c2cccc(Cl)c2)o1	-12.4	72.4	92.6*	-3.1	28.5	-1.3
CN(C)c1nc(-c2ccc([N+](=O)[O-])cc2)cs1	.	?	66.9*	6.3	.	-1.0
Cc1noc(C)c1S(=O)(=O)Nc1ccc2c(c1)C(=O)N([C@@H](C)CO)C[C@@H](C)[C@@H](CN(C)C(=O)CCC(F)(F)F)OCCCC[C@@H](C)O2	.	.	8.5	.	.	.
CCCCc1nc2cc(C(=O)NC(C)c3cnn(C)c3)ccc2o1 (stereo unspecified)	4.7	43.6	60.6*	-1.7	18.9	-1.3
Fc1ccccc1C1CCN(Cc2nc(CC3CC3)no2)C1 (stereo unspecified)	-2.6	45.5	.	-13.3	44.3*	-1.7
COc1cccc(-c2cc(C(=O)N3C(C)CCCC3C)no2)c1 (stereo unspecified)	-6.6	?	49.1*	-4.0	.	-0.3
O=C(C[C@@H]1C[C@H]2c3cc(NC(=O)c4cccnc4)ccc3O[C@H]2[C@@H](CO)O1)NCCN1CCCCC1	.	.	6.1	.	.	.
O=C(c1cc(-c2ccc(Cl)c(Cl)c2)on1)N1CCCCC1	.	103.5*	56.1*	-9.5	.	-4.4
Cc1nn(C)cc1/C=C/C(=O)c1cccs1	10.8	.	65.3*	-7.2	89.7*	2.9
CNC[C@@H]1OCCCC[C@@H](C)Oc2ccc(NS(C)(=O)=O)cc2C(=O)N([C@@H](C)CO)C[C@@H]1C	.	.	-6.3	.	.	.
O=C(O)c1cccc(-c2csc(C(O)c3ccccc3)n2)c1 (stereo unspecified)	7.3	.	42.5*	.	35.2*	0.2
COc1ccc(S(=O)(=O)Nc2ccc3c(c2)CC(=O)N([C@@H](C)CO)C[C@H](C)[C@H](CN(C)S(=O)(=O)c2ccc(F)cc2)O3)cc1	.	.	1.5	.	.	.
Cc1nccc(-c2ccc3c(c2)OCO3)n1	-2.2	-0.9	.	-5.9	4.0	0.5
CCN1C(=O)/C(=C/c2ccc(N3CCCC3)cc2)NC1=S	61.3*	48.9	49.2*	-2.2	15.7	0.3
Cc1nc2cc3c(cc2c(C)c1C(=O)OC(C)C)OCO3	-0.2	47.4	46.0*	5.5	16.4	2.9
CC(C)(C)c1ccc(OC(=O)N2CCOCC2)cc1	-1.7	71.0	45.1*	4.0	0.9	-2.3
O=C(NCCc1ccccc1)C1CCN(C(=O)Nc2ccccc2)CC1	-9.6	25.1	30.8	-9.3	18.6	0.5
SMILES	Vif imaging	MITF act	esBAF inh	PvdQ acylase	Wnt bcat act	N-glyco inh
C[C@H]1CN([C@@H](C)CO)C(=O)c2cccc(NC(=O)C3CC3)c2O[C@@H]1CN(C)Cc1ccc(Oc2ccccc2)cc1	.	.	-4.3	.	.	.
Cc1cc(C(=O)Nc2ccc3c(c2)C(=O)N(C)[C@H]2CC[C@@H](CC(=O)N[C@H](C)c4ccccc4)O[C@@H]2CO3)no1	.	.	0.1	.	.	.
COc1cccc(-c2cc(C(=O)N3CCOCC3)no2)c1	5.6	57.0	8.3	-7.9	28.5	-6.4
C[C@@H]1CN([C@@H](C)CO)C(=O)c2cccc(NC(=O)NC3CCCCC3)c2O[C@@H]1CN(C)C	.	.	0.2	.	.	.
COc1ccc(S(=O)(=O)Nc2ccc3c(c2)C(=O)N([C@H](C)CO)C[C@H](C)[C@H](CN(C)C(=O)c2ccncc2)OCCCC[C@H](C)O3)cc1	.	.	0.1	.	.	.
c1ccc2sc(-c3ccc4c(c3)OCO4)nc2c1	-5.0	-8.1	-73.0	49.0*	.	-15.9
Cc1cc(OCc2cc(C(=O)NC(C)c3cnn(C)c3)no2)cc(C)c1Cl (stereo unspecified)	.	.	71.9*	.	.	-3.6
CC(CN1CCOCC1)(NS(=O)(=O)c1ccccc1)c1ccccc1 (stereo unspecified)	-2.9	3.3	0.6	-4.0	-1.1	1.6
